Assay results as given in PubChem BioAssay AID485313 (National Center for Advancing Translational Sciences (NCATS), 2010).
Out of some 320,000 compounds screened, about 7,600 (2.4%) were called active. About 3% were inconclusive and are not listed. This is one part of a sample in which actives are shown more often than they occur. Unmarked numbers belong to inactive results. Calls follow the shape of the dose curve; as a rule, active = well fitted activation curve with a large enough effect; inconclusive = small, poorly fitted or top-dose-only effect; inactive = no such curve, though single readings can be large or run the other way.

assay: qHTS Assay for NPC1 Promoter Activators; conditions: Huh7 NPC1 promoter luciferase reporter, 24 h; series mostly up to 9.22 µM; activation: at the top concentration; also: nearly all actives have a fitted effect of over 60% in size;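 as to activation: reporter is driven by a mutant NPC1 promoter; % of control where 0% means no effect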
In short: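 In 1536-well qHTS, Huh7 cells harboring an NPC1 promoter–luciferase construct received compound for 24 h; activation was quantified by luminescence following luciferase reagent addition.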
Potency is read from the fitted curve at half-maximal effect.

Row | Structure (SMILES) | activation | Potency
1 | CCOC(=O)c1ccc(NC(=O)Cc2cccs2)cc1 |  | 3.55 µM (active)
2 | Cc1c2cnn(CC(=O)NCCCN3CC(C)CC(C)C3)c(=O)c2c(C)n1Cc1ccc(Cl)cc1 (stereo not drawn) | -0.386% | 
3 | O=C(CN1CCN(c2ccc(Cl)cc2)CC1)N1CCCC1 | -0.477% | 
4 | N#C/C(=C(/O)COC(=O)COc1ccc(Cl)cc1)c1nc2ccccc2[nH]1 | -1.83% | 
5 | COc1ccc(CN2CCN(C(=O)c3cc(C4CC4)nn3-c3ccccc3)CC2)cc1F | 1.51% | 
6 | CCOc1ccc(/C(O)=C2\C(=O)C(=O)N(c3ccc(OC)cc3)C2c2ccccc2[N+](=O)[O-])cc1 (stereo not drawn) |  | 0.398 µM (active)
7 | CC(C)CNC(=S)Nc1ccc(F)cc1 | -0.0843% | 
8 | Cc1cnc(C(=O)OCC(=O)N2CCc3ccccc32)cn1 | 9.65% | 
9 | CCCc1nc2ccccc2c(=O)n1/N=C/c1ccc(O)c(O)c1 | -8.72% | 
10 | CCS(=O)(=O)Nc1ccc(C(=O)NCCSc2ccccc2)cc1 | 29.6% | 
11 | CCOC(=O)c1c(C)[nH]c(C(=O)OCC(=O)N2CCCC2=O)c1C | -3.33% | 
12 | Cc1nonc1C1CCCN1C(=O)c1cc(COc2cccc(C(F)(F)F)c2)on1 (stereo not drawn) | 0.353% | 
13 | O=C(Cn1c(-c2ccc(Cl)cc2)noc1=O)N1CCN(c2ccccc2F)CC1 | -2.91% | 
14 | CCCNS(=O)(=O)c1ccc(CCC(=O)NCc2cccnc2)cc1 | -2.07% | 
15 | O=C(CSc1n[nH]c(-c2cccs2)n1)N1CCCCC1 | 13.9% | 
16 | CCN(CC)S(=O)(=O)c1ccc(-c2cn3ccc(C)cc3n2)cc1 |  | 1.26 µM (active)
17 | c1csc(-c2nc(-c3ccncc3)no2)c1 |  | 3.16 µM (active)
18 | Cc1c(C(C)CCCO)oc(=O)c2c1Oc1c(C)c(C(C)C[C@@H](C)O)oc(=O)c1C2 (stereo partly drawn) | 1.57% | 
19 | CC(C)C[C@H](NC(=O)[C@H](O)[C@H](N)Cc1ccccc1)C(=O)O | 1.38% [at 46.1 µM] | 
20 | CN(C)c1ccnc2sc3c(=O)n(Cc4ccccc4)cnc3c12 | 15.3% | 
21 | COC(=O)/C(=C1\Oc2ccc(C(C)(C)C)cc2S1)C(F)(F)F |  | 3.55 µM (active)
22 | COc1ccccc1N1CCN(C(=O)CSc2ncnc3c2cnn3-c2ccc(C)c(C)c2)CC1 | 25.1% | 
23 | COc1ccccc1CC(=O)Nc1ccc(F)cc1F | 1.66% | 
24 | O=C(Nc1ccc2oc(-c3ccc4ccccc4c3)nc2c1)c1cccs1 |  | 0.891 µM (active)
25 | Cc1onc(-c2ccccc2)c1C(=O)N1CCN(S(=O)(=O)c2ccccc2C(F)(F)F)CC1 | -1.13% | 
26 | CC(=O)c1c(C)[nH]c(C(=O)OCC(=O)Nc2c(C)cccc2C)c1C | -10.2% | 
27 | C/C(=N\NC(=O)c1ccc(NS(=O)(=O)c2cccs2)cc1)c1ccc2ccccc2c1 | -5.94% | 

Row | Structure (SMILES) | activation | Potency
28 | COC(=O)c1ccc(C23CC4(C2)[C@H](CN(Cc2cccnc2)[C@@H]4c2ccccc2)C3c2ccc(Cl)nc2)cc1 (stereo partly drawn) | -3.01% | 
29 | COC(=O)CSc1nc2ccccc2c(=O)n1Cc1ccccc1 | 3.25% | 
30 | CCOc1nnc(C)c2c(C)n(-c3cccc(Cl)c3)nc12 | 0.78% | 
31 | CC(C)CNC(=O)C(=O)NCc1ccccc1 | 0.8% | 
32 | Nc1nonc1-c1noc(-c2ccc(Br)o2)n1 | 15.3% | 
33 | Cc1ccc(C(=O)Nc2ccc(C)c(S(=O)(=O)N(C)C)c2)s1 |  | 2.82 µM (active)
34 | CCOC(=O)[C@H]1[C@H]2COc3ccc(C)cc3[C@@H]2N2C(=O)CN(Cc3ccc(F)cc3)C(=O)[C@@]12C | -1.2% | 
35 | O=S(=O)(Nc1cc(Cl)ccc1N1CCOCC1)c1ccccc1Cl | 0.364% | 
36 | Cc1c(/C=N\NC(=O)c2cc3ccccc3o2)c2ccccc2n1C | -28.8% | 
37 | COc1ccc(NC(=O)CSc2nc3ccccc3c(=O)n2C)cc1 | -9.03% | 
38 | Cc1ccc(C(=O)OCc2nc(N)nc(Nc3ccccc3C)n2)cc1 | 0.195% | 
39 | CCOC(=O)c1c(C)[nH]c(C(=O)OCC(=O)c2ccc(OC)cc2OC)c1C | -10.1% | 
40 | CCCCCN1CC(O)=C(c2nc(-c3ccc(Cl)cc3)cs2)C1=N | 0.95% | 
41 | COc1ccc(NC(=O)CC2COc3ccccc3O2)c(OC)c1 (stereo not drawn) | -2.7% | 
42 | CSc1ncccc1C(=O)Nc1ccc2c(c1)OCO2 | -0.125% | 
43 | COc1ccc(-c2nc(-c3ccccc3)no2)c(OC)c1 |  | 3.55 µM (active)
44 | COc1ccc(CNC(=O)COC(=O)c2ccc(C)c(S(=O)(=O)N3CCOCC3)c2)cc1OC | -1.27% | 
45 | CCNc1nc(-c2cc3ccccc3o2)cs1 |  | 2.82 µM (active)
46 | O=C(CCNC(=O)c1ccccc1Cl)NCc1ccco1 | -2.81% | 
47 | O=C(NCCN1CCOCC1)c1cccc(S(=O)(=O)Nc2ccc(F)cc2)c1 | -2.61% | 
48 | CC(C)(C)OC(=O)NCCCCCNC(=O)c1nc[nH]c1C(=O)NCc1ccccc1 | -3.55% | 
49 | Cc1ccc(C(=O)c2c(NC(=O)c3ccccc3)sc(C)c2C)cc1 | 0.539% | 
50 | COc1ccc(Oc2c(Cl)cnn(-c3ccccc3)c2=O)cc1 | -8.11% | 
51 | O=C(CSc1nnc(-c2ccco2)n1CC1CCCO1)c1ccccc1 (stereo not drawn) | 12% | 
52 | O=C(/C=C/c1ccccc1[N+](=O)[O-])OCC(=O)N1CCCC1 | 10.4% | 
53 | CNS(=O)(=O)c1ccc(C(=O)NCC(=O)NCCc2ccc3c(c2)OCCO3)cc1 | 0.876% | 
